Assay results reported in PubChem BioAssay (NCI).
Compounds without any hit were thinned out: in the full panel of roughly 83,000, 20% have a hit.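 48-hour exposure, single concentration, 96-well plates; percent growth endpoint where 0 means no net growth. Active: below 10.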 Values without a mark were called inactive. The source made the active and inactive calls.

What follows are molecules tested on ACHN renal (assay: NCI-60 one-dose screen, 48 h (100 = growth as untreated, 0 = no growth, -100 = all killed)). Conditions: 10 µM unless noted.
Experimental: Growth inhibition of the ACHN human tumor cell line is measured as a screen for anti-cancer activity. Cells are grown in 96 well plates and exposed to the test compound for 48 hours. Compounds are tested at a single concentration, which is 10^-5 M for most compounds. The reported endpoint is percent growth (GI% or GIPRCNT), where numbers from 0 - 100% represent growth inhibition, and numbers from -100% - 0 represent cell death. For example, a value of 40 represents 60% growth inhibition. A value of 0 means no net growth occurred over the course of the experiment. A value of -40 indicates 40% of cells at the beginning of the experiment died by the end of the experiment. A value of -100 means all cells are dead at the end of the experiment.
NCI-60 Human Tumor Cell Lines Screen was performed using the standard one-dose NCI protocol, which is described in more detail at https://dtp.cancer.gov/discovery_development/nci-60/default.htm.
Compounds with GIPRCNT values below 10 were considered active. Activity score was based on GIPRCNT using the following formula: […]
Score is 0 for GIPRCNT values of 100 or above, 50 for GIPRCNT values of 0, and 100 for GIPRCNT values of -100.

CCN(Cc1ccc(Cl)c(Cl)c1)c1ccc2nc(N)nc(N)c2c1C was tested, and the growth was -95.6% (active).
With CCN(CC)c1ccc2nc3ccc(N=Nc4ccc(N(C)C)cc4)cc3[n+](-c3ccccc3)c2c1 the growth was -79.4% (active).
C=C1CC2(OC1=O)C(=O)N(C)c1ccc(I)cc12 (stereo not given) was tested, and the growth was -84.5% (active).
With OCCOc1ccc(-c2cc(-c3ccccn3)nc(-c3ccccn3)c2)cc1 the growth was 3.04% (active).

Point of comparison: CC(C)(CC(=O)O)CC(=O)O, growth 104%. Against it:
- NC(CO)(CO)c1ccccc1 — higher, 112%
- O=CNCCc1ccccc1 — lower, 98.5%
- COC(c1ccc2c(c1)OCO2)C(C)Br (stereo not given) — lower, 102%
- Oc1cc(O)c2c(c1)O[C@H](c1ccc(O)c(O)c1)[C@@H](O)C2 — lower, 98%
- O=C(OCc1ccccc1)n1nnc2ccccc21 — higher, 108%
- CCOC(=O)CO — higher, 109%
- Cc1ccc[n+](CCC(N)=O)c1 — higher, 105%
- CC(=O)NNC(=S)N/C=C/c1c(C)ccc([N+](=O)[O-])c1[N+](=O)[O-] — lower, 98.1%
- CCOC(=O)c1c[nH][nH]c1=O — higher, 106%
- O=[N+]([O-])c1c(O)c(CNCCCO)cc(CNCCCO)c1O — lower, 93.9%
- C=CCc1cc(OC)c(O)c(OC)c1 — lower, 102%
- Cn1c(=O)c2[nH]c(CC(=O)O)nc2n(C)c1=O — higher, 111%
- CC(CO)(CO)C(=O)O — lower, 103%
- S=c1nc(-c2ccccn2)c(-c2ccccn2)n[nH]1 — higher, 109%
- COc1cc(C(=O)NC(=S)NCc2ccncc2)cc(OC)c1OC — lower, 94.2%
- CCOC(=O)c1ccc(C(C)(C)C)cc1 — higher, 110%
- CCOC(=O)c1ccc(NC(C)=O)o1 — higher, 108%
- Cn1c(=O)c2[nH]c(CCCCC(=O)O)nc2n(C)c1=O — lower, 103%
- CC1=CC(=Nc2ccc(N(C)C)cc2)C=C(C)C1=O — lower, 77.3%
- Cn1c(=O)[nH]c2ccccc2c1=O — higher, 105%
- O=S(=O)(O)C(C(I)I)S(=O)(=O)O — higher, 114%
- S=CN1CCCCC1 — higher, 107%
- CN1CCCN(C(c2ccccc2)c2ccc(Cl)cc2)CC1 (stereo not given) — lower, 98.7%
- Cc1[nH]c(=S)[nH]c(=O)c1C — lower, 96.6%
- Cc1ccc(O)c(N)c1 — lower, 97%
- S=C=Nc1ccc2ccccc2c1 — lower, 100%
- Nc1nc(N)nc(N2CCCCC2)n1 — higher, 110%
- OCCc1ccc(Cl)cc1 — higher, 105%
- ClCC(Cl)[C@@H]1CC2C=CC1C2 (stereo not given in full) — higher, 108%
- O=C(O)c1ccc(OCc2ccccc2)cc1 — lower, 94.3%
- COc1cccc(N=CNc2cccc(OC)c2)c1 — lower, 86.2%
- CC(=O)NC(CCc1ccc(Cl)c(Cl)c1)c1cccc(O)c(=O)c1 (stereo not given) — lower, 17.5%
- O=C(c1ccc(Cl)cc1)N1CCCCC1 — lower, 101%
- CCOC(=O)N[C@H]1CCc2cc(OC)c(OC)c(OC)c2-c2ccc(SC)c(=O)cc21 — lower, 28.3%
- C1CCc2onc(-c3noc4c3CCCCC4)c2CC1 — higher, 113%
